Results published in PubChem BioAssay AID504332 (National Center for Advancing Translational Sciences (NCATS), 2011).
Hit rate of the full screen: of about 350,000 compounds, about 31,000 (8.9%) were called active. About 15% were inconclusive and are not listed. The call rests on the fitted dose curve; in most records, active means well fitted inhibition curve with a large enough effect; inconclusive means small, poorly fitted or top-dose-only effect; inactive means no such curve, though single readings can be large or run the other way. This excerpt belongs to a sample that is enriched for actives.

target: Histone-lysine N-methyltransferase EHMT2 (Homo sapiens) (UniProt Q96KQ7); experiment: qHTS Assay for Inhibitors of Histone Lysine Methyltransferase G9a; conditions: G9a H3K9 monomethylation, AlphaScreen, 2 h; series mostly up to 59 µM; further: nearly all actives have a fitted effect of over 75% in size
Outline: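 G9a (20 nM) was preincubated 15 min with compound, then reacted 2 h at room temperature with 500 nM biotin-H3K9 peptide and 20 µM SAM. Monomethyl-H3K9 detected by AlphaScreen using anti-H3K9me1 antibody.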
On the % scale 0 is the no-effect control and ±100 the full control effect; potency means the concentration at half of the fitted maximal effect.

Chain of Histone-lysine N-methyltransferase EHMT2 (Homo sapiens) (Q96KQ7 913-1193 limits assumed): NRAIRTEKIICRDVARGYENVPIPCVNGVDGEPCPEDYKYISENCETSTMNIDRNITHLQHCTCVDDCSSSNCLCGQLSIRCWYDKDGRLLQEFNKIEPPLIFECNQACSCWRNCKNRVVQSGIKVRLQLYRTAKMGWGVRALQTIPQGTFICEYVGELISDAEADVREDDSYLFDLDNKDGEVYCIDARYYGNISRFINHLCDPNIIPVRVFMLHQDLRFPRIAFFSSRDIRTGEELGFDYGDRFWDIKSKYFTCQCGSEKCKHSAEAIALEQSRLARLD

Potency, inactive:
O=C(Nc1ccc(Cl)c(Cl)c1)c1ccccc1NC(=O)C1CC=CCC1C(=O)O (stereo not drawn)
COc1ccc(C)cc1NC(=O)CNCc1cccs1
Cc1cc2nc(C)n(CCCNC(=O)Nc3ccccc3)c2cc1C
CC1CCC(NC(=O)C2c3ccccc3C(=O)N2Cc2ccc3c(c2)OCO3)CC1 (stereo not drawn)
CN(c1ccccc1)S(=O)(=O)c1ccc(C(=O)NCCc2ccccc2)cc1
CN1C(=O)C2(OCCCO2)c2cc(Cl)ccc21
O=C(c1cn(-c2ccccc2)nc1-c1cc2ccccc2oc1=O)N1CCOCC1
O=C(NCCCn1ccnc1)c1ccccc1F
COc1ccc(CCc2nc(-c3cccs3)no2)cc1
Oc1ccccc1-c1cc(-c2ccc(Cl)cc2)n[nH]1
COc1cccc(C2/C(=C(/O)c3ccncc3)C(=O)C(=O)N2CCCN(C)C)c1 (stereo not drawn)
CCOc1ccccc1N(CC)C(=O)Nc1cn(C)c(=O)c2ccccc12
O=C(C1CCC(=O)N(C2CC2)C1)N1CCN(c2ccc(Cl)cc2)CC1 (stereo not drawn)
Cc1ccc(OCC(=O)OCc2cc(=O)n3nc(C4CC4)sc3n2)cc1C
CCCCNC(=O)CSc1nc2cc3c(cc2c(=O)n1CCCCCC(=O)NCc1ccc2c(c1)OCO2)OCO3
CCOC(=O)c1c(NC(=O)CSc2nnc(CNc3ccc(C)cc3C)o2)sc(C)c1C
CC(=O)NC(Cc1c[nH]c2ccccc12)C(=O)O (stereo not drawn)
Cc1ccc(S(=O)(=O)CC(=O)Nc2nnc(C)s2)cc1
CCOC(=O)c1ccc(NC(=O)c2ncn(-c3ccccc3)n2)cc1
COc1ccc2[nH]cc(CCN3C(=O)c4ccc(C(=O)O)cc4C3=O)c2c1
CC(C)C(C)NC(=O)COc1nc2ccccc2nc1N(C)C1CCCCC1 (stereo not drawn)
CCN(CC(=O)Nc1c(F)cccc1F)C(=O)c1ccc(-c2ccccc2)cc1
COC(=O)Cc1ccc(OCC(=O)NC2CCCC2)cc1
CC(C)(Oc1ccc(Cl)cc1)C(=O)OCC(=O)NCCc1ccc(S(N)(=O)=O)cc1
CN(C(=O)CSc1nc2ccccc2n1Cc1ccccc1C#N)c1ccccc1
CCOCCCNC(=O)c1ccc2nc(CCc3ccccc3)oc2c1
O=C(CSc1ncc(CO)n1Cc1ccc(F)cc1)NCc1ccco1
Cc1ccc(NC(=S)Nc2ccc(F)cc2)cc1
CN(C)S(=O)(=O)N1CCN(c2ccc([N+](=O)[O-])cc2)CC1
COC(=O)c1c(NC(=O)C(C)Oc2ccc(Cl)c(C)c2)sc(C)c1C (stereo not drawn)
COc1ccc(CNC(=O)c2cc3c(-c4ccccc4F)nn(C)c3s2)c(OC)c1
CCCCn1c(N)c(N(CCOC)C(=O)c2cccc(OCc3ccccc3)c2)c(=O)[nH]c1=O
Cc1ccc2nc(-c3ccncc3)cc(C(=O)Nc3ccc4c(c3)OCCO4)c2c1
CCCCOc1ccc(Cn2c(=O)oc3ccc(C)cc32)cc1OC
COc1ccccc1N1CCN(C(=O)c2ccc(NC3=NC4CS(=O)(=O)CC4S3)cc2)CC1 (stereo not drawn)
O=C1c2cccc3cc(Br)cc(c23)C(=O)N1Nc1ccccc1
O=C(O)c1ccc2c(c1)N(Cc1ccc(F)cc1)C(=O)c1ccccc1S2=O (stereo not drawn)
COc1ccc(C(=O)NCC2CCCN2S(=O)(=O)c2cccs2)cc1OC (stereo not drawn)
COc1ccccc1NC(=O)/C=C/C(=O)O
Cc1cccc(NC(=O)c2sc(-c3ccccc3)nc2-c2ccc([N+](=O)[O-])cc2)c1
Cc1c(NC(=O)Nc2ccccc2)cccc1[N+](=O)[O-]
CCOc1ccc(CCNC(=O)CCc2nnc3ccc(N4CCCC4)nn23)cc1OCC
CCOC(=O)C1CCC(CN(Cc2ccc(OC)cc2)S(=O)(=O)c2ccc(F)c(C(=O)Nc3cc(C)ccc3C)c2)CC1 (stereo not drawn)
COCCNc1cc(NCCOC)c([N+](=O)[O-])cc1[N+](=O)[O-]

Potency, active:
CCN1CCN(C(c2cccnc2)c2cc(Cl)c3cccnc3c2O)CC1 (stereo not drawn) 1.12 µM
O=C(Nc1ccc(Cl)cc1)C1c2cccc[n+]2CC(=O)N1Cc1ccc2c(c1)OCO2 (stereo not drawn) 22.4 µM
COC(=O)CCc1sc(Nc2ccc(Br)cc2)nc1-c1ccc(OC)cc1 35.5 µM
COc1ccccc1-c1nnc(NC(=O)c2cccc(N3C(=O)CCC3=O)c2)o1 1.41 µM
COc1ccccc1C(=O)NCCC(=O)NN1C(=O)NC2(CCCCC2)C1=O 50.1 µM
CC1CCN(c2oc(-c3ccccc3F)nc2C#N)CC1 7.94 µM
Oc1ccccc1/C=N/n1c(-c2cccs2)n[nH]c1=S 1.58 µM
O=c1c2ccccc2cnn1Cc1n[nH]c(=S)n1-c1ccccc1F 31.6 µM
COc1ccc(NCc2nnc(SCc3ccccc3)n2-c2ccc(OC)cc2)cc1 50.1 µM
CC(C)(C)NC(=O)COc1ccc(CNc2ccc3[nH]c(=O)[nH]c3c2)cc1 31.6 µM
CC1CCCCC1NC(=O)CSc1nnc(-c2ccncc2)n1CCCN(C)C (stereo not drawn) 3.98 µM

activity, negative = inhibition, inactive:
Cc1ccc(C(C(=O)NCc2ccco2)N(CC2CCCO2)C(=O)Cn2nnc3ccccc32)cc1 (stereo not drawn) -31.8% [at 102 µM]
CCOc1ccc(N2CC(C(=O)NCc3ccccn3)CC2=O)cc1 (stereo not drawn) -6.32% [at 102 µM]
CCC1CCC2(CC1)NC(=O)N(CC(=O)Nc1ccc(OC)cc1)C2=O (stereo not drawn) 7.81% [at 0.501 µM]
CCN1CCN(C(=O)N(Cc2ccc(Cl)cc2)S(=O)(=O)c2ccc(C)cc2)CC1 19.8% [at 2.33 µM]
CCn1c(SCC(=O)Nc2nccs2)nnc1-c1ccncc1 -2.99% [at 12.7 µM]
Cc1c(NC(=O)C(C)Oc2cccc(Cl)c2)c(=O)n(-c2ccccc2)n1C (stereo not drawn) -19.9% [at 102 µM]
Cc1cc(C)cc(NC(=O)CN2C(=O)c3ccccc3C2=O)c1 30% [at 102 µM]
CSCCC(NC(=O)COc1ccccc1)C(=O)OCCOc1ccc(F)cc1 (stereo not drawn) -5.75% [at 102 µM]
